Experimental data reported in ChEMBL document CHEMBL1961873, “Compounds: GSK PKIS; Assays: Nanosyn kinase panel” (2012).
Values joined by “and” are separate entries in the source; they are usually repeats but may differ in a detail not shown here. Equal entries are not always repeated.

Assays:
[1] = tested on: Epidermal growth factor receptor (Homo sapiens), P00533 [T790M]; conditions: at 1 µM
[2] = tested on: Epidermal growth factor receptor (Homo sapiens), P00533 [L858R,T790M]; conditions: at 0.1 µM
Chain of Epidermal growth factor receptor (Homo sapiens), P00533 [L858R,T790M] (P00533 whole entry T790M/L858R, looked up): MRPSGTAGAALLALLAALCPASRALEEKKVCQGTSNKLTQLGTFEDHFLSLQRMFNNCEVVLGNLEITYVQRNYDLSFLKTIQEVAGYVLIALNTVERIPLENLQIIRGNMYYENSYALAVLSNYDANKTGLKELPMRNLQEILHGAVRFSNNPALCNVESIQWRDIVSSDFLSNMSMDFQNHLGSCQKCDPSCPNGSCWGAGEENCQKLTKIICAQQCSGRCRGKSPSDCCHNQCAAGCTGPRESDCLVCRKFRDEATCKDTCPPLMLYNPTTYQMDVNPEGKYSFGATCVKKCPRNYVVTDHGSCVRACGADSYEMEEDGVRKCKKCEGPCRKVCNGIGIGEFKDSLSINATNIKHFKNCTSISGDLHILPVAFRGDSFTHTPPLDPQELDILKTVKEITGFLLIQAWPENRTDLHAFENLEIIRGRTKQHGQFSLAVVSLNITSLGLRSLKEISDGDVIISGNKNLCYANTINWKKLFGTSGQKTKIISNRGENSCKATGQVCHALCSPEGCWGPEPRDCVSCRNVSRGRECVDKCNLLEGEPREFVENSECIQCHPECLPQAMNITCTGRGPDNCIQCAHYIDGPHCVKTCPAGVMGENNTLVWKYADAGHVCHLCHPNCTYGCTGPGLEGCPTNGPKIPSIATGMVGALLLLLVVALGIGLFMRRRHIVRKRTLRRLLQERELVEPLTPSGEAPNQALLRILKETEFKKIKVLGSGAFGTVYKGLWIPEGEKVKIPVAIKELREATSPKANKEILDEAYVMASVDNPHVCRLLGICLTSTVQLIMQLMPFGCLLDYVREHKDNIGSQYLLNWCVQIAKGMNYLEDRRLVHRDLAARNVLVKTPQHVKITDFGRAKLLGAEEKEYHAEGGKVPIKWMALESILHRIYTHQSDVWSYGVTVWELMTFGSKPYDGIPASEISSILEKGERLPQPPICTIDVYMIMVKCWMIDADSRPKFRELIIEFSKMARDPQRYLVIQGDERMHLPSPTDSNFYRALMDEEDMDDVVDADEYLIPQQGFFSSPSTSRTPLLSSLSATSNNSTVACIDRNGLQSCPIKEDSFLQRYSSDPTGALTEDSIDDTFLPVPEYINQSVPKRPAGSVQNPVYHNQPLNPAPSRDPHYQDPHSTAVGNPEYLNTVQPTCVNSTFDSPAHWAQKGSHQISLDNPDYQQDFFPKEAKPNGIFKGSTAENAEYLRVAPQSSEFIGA

[3] = tested on: Epidermal growth factor receptor (Homo sapiens), P00533 [L858R,T790M]; conditions: at 1 µM
[4] = target: Ephrin type-A receptor 2 (Homo sapiens) (UniProt P29317); conditions: at 0.1 µM
Chain of Ephrin type-A receptor 2 (Homo sapiens) (P29317 whole entry): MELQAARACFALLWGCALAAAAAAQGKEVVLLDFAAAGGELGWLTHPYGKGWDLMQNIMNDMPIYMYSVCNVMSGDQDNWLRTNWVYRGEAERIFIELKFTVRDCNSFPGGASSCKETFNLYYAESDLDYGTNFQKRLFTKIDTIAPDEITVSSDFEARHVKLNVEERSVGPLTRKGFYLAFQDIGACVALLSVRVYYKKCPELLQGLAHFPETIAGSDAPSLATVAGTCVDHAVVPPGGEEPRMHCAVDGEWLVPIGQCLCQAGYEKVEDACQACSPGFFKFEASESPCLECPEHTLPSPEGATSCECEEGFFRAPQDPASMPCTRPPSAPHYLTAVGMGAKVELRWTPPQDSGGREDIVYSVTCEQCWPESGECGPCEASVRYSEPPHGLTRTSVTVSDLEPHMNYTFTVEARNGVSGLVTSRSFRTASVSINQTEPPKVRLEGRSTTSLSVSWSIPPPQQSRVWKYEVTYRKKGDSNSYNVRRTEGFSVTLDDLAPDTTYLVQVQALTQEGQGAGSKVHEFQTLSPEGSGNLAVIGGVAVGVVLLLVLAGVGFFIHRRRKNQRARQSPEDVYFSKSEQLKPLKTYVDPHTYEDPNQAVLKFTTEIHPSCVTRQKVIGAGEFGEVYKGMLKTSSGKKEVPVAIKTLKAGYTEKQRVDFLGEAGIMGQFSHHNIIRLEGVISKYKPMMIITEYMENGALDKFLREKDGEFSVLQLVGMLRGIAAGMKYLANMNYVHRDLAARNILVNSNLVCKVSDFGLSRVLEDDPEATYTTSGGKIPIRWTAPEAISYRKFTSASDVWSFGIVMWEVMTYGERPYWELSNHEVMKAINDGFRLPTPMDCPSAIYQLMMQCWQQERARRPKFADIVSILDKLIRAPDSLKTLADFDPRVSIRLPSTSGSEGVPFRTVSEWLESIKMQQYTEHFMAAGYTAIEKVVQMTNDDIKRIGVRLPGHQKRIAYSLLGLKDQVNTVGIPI

[5] = target: Ephrin type-A receptor 2 (Homo sapiens) (UniProt P29317); conditions: at 1 µM
[6] = target: T1, Ephrin type-A receptor 3 (Homo sapiens) (UniProt P29320); conditions: at 0.1 µM
T1 sequence (whole entry): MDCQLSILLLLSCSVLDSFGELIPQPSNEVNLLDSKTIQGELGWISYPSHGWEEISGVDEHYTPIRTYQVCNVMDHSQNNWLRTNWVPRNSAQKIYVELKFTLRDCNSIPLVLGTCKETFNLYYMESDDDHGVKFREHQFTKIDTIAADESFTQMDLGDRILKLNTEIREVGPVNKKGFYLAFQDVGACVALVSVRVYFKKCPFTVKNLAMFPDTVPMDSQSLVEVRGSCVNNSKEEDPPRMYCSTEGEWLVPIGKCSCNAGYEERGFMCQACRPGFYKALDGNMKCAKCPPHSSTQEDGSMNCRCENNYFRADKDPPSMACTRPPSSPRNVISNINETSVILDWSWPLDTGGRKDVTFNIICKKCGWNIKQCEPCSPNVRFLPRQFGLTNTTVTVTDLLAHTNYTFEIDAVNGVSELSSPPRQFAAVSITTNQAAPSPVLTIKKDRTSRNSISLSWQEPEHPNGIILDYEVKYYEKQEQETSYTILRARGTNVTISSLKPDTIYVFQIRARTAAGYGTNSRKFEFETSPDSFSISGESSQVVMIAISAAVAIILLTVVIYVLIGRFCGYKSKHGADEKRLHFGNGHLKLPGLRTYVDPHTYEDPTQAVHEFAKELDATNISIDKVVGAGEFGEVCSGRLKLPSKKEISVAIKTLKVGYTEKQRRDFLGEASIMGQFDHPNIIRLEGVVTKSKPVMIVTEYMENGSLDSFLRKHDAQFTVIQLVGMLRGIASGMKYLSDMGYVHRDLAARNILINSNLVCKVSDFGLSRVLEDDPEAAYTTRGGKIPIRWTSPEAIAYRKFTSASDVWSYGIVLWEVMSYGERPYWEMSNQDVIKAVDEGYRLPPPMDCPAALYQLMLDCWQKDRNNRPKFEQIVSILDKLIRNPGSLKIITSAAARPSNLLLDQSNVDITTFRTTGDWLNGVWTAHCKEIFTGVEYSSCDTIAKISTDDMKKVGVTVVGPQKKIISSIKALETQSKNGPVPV

[7] = target: T1, Ephrin type-A receptor 3 (Homo sapiens); conditions: at 1 µM
[8] = target: Ephrin type-A receptor 4 (Homo sapiens) (UniProt P54764); conditions: at 0.1 µM
[9] = target: Ephrin type-A receptor 4 (Homo sapiens) (UniProt P54764); conditions: at 1 µM
[10] = target: T2, Ephrin type-B receptor 2 (Homo sapiens) (UniProt P29323); conditions: at 0.1 µM
T2 sequence (whole entry): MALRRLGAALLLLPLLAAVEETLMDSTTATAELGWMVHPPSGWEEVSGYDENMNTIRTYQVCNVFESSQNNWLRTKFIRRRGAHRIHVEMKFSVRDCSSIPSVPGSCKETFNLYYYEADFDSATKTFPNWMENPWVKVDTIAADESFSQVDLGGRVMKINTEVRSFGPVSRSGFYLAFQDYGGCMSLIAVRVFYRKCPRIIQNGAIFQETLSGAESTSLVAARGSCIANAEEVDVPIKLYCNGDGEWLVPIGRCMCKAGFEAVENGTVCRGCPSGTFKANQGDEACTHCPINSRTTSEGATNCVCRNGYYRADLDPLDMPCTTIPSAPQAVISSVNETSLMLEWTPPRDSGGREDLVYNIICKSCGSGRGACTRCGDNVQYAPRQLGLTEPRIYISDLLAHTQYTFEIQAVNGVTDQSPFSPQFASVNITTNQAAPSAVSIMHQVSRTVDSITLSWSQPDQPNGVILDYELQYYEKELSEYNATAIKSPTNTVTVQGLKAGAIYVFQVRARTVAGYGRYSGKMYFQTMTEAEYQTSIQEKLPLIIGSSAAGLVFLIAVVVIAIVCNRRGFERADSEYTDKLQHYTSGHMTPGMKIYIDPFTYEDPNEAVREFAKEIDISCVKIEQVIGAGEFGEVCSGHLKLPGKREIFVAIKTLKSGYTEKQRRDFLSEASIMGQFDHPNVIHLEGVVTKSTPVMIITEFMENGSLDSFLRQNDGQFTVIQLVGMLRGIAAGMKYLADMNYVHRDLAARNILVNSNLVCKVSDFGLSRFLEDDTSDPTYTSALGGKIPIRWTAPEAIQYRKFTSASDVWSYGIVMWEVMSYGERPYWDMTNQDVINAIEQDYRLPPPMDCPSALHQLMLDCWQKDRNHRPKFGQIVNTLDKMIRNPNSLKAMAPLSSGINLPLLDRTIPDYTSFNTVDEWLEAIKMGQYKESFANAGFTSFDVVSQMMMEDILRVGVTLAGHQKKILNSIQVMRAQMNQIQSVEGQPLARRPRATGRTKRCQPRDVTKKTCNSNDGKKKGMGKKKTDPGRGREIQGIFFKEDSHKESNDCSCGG

[11] = target: T2, Ephrin type-B receptor 2 (Homo sapiens); conditions: at 1 µM
[12] = target: T3, Ephrin type-B receptor 3 (Homo sapiens) (UniProt P54753); conditions: at 0.1 µM
T3 sequence (whole entry): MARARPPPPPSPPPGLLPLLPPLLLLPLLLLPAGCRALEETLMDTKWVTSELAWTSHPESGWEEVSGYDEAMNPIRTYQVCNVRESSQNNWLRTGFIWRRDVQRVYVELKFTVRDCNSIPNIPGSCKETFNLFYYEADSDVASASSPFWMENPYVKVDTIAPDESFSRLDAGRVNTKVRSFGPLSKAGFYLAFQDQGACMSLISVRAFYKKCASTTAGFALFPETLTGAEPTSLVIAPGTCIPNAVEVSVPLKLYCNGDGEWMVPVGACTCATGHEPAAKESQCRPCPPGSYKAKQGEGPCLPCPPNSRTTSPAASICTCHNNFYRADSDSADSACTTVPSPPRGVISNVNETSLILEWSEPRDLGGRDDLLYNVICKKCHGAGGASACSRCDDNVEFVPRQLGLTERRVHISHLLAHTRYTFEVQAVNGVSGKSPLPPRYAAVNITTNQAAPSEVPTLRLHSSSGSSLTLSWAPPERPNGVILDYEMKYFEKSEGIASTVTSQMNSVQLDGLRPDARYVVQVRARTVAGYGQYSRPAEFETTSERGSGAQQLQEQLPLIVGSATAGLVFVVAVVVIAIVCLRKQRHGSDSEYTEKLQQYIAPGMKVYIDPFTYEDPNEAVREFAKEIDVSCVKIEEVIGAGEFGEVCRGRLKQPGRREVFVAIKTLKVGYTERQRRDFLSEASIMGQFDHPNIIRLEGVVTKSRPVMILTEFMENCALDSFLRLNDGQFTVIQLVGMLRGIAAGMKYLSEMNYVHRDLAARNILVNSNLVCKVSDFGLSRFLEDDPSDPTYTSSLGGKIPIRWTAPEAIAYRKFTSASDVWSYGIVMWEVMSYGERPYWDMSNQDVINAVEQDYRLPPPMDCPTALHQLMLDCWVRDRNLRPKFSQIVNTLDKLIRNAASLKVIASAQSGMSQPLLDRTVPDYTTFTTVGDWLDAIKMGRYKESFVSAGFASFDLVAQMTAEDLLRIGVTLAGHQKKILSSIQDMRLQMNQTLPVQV

[13] = target: T3, Ephrin type-B receptor 3 (Homo sapiens); conditions: at 1 µM
[14] = target: T4, Ephrin type-B receptor 4 (Homo sapiens) (UniProt P54760); conditions: at 0.1 µM
T4 sequence (whole entry): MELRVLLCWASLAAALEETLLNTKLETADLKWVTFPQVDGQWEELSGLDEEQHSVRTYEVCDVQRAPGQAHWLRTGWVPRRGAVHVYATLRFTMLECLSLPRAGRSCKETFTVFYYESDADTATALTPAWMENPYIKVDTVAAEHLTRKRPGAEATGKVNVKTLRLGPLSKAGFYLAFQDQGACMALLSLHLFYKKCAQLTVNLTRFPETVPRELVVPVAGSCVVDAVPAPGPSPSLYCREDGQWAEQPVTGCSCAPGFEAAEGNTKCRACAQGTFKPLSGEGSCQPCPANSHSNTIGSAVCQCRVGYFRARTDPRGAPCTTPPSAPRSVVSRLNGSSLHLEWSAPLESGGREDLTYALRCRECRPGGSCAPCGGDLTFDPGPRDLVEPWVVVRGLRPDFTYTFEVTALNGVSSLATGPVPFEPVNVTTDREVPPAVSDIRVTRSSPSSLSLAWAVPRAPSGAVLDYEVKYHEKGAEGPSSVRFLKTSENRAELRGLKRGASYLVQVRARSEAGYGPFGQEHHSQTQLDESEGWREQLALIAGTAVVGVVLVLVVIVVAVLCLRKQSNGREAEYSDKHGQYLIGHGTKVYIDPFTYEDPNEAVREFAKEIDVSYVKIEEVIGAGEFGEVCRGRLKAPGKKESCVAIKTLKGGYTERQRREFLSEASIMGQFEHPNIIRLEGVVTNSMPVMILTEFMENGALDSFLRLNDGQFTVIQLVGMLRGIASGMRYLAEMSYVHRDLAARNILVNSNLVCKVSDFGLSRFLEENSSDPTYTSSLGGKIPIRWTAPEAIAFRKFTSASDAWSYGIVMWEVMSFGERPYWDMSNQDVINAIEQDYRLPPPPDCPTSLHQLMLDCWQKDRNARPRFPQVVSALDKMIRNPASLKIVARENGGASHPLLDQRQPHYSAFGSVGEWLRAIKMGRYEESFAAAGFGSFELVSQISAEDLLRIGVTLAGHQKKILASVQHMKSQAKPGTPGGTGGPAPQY

[15] = target: T4, Ephrin type-B receptor 4 (Homo sapiens); conditions: at 1 µM
[16] = target: Receptor tyrosine-protein kinase erbB-2 (Homo sapiens) (UniProt P04626); conditions: at 0.1 µM
[17] = target: Receptor tyrosine-protein kinase erbB-2 (Homo sapiens) (UniProt P04626); conditions: at 1 µM
[18] = target: Receptor tyrosine-protein kinase erbB-4 (Homo sapiens) (UniProt Q15303); conditions: at 0.1 µM
[19] = target: Receptor tyrosine-protein kinase erbB-4 (Homo sapiens) (UniProt Q15303); conditions: at 1 µM
[20] = target: Tyrosine-protein kinase Fer (Homo sapiens) (UniProt P16591); conditions: at 0.1 µM;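 also: reported figures are averaged percent inhibition of FER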
Chain of Tyrosine-protein kinase Fer (Homo sapiens) (P16591 whole entry, looked up): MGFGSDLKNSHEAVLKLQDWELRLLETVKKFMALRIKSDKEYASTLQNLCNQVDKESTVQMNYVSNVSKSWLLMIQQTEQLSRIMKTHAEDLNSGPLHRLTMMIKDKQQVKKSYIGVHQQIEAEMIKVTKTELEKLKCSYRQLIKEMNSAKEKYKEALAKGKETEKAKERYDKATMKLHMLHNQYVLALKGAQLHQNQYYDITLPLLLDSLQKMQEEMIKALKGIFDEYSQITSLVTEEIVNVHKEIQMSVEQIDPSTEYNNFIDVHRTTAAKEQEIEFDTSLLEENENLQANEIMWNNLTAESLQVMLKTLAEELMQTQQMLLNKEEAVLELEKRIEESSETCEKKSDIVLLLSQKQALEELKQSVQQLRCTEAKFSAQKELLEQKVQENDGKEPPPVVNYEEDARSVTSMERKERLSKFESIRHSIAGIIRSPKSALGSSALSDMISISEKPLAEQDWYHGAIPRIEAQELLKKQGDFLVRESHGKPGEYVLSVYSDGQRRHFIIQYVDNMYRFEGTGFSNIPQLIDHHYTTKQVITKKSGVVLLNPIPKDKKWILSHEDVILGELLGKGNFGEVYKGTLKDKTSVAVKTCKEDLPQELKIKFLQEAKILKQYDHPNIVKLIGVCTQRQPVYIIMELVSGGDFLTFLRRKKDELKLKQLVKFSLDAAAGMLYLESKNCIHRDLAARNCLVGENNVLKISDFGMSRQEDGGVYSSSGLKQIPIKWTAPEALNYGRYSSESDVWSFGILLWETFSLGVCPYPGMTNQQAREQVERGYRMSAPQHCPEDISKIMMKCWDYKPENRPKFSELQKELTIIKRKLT

Chain of Epidermal growth factor receptor (Homo sapiens), P00533 [T790M] (P00533 whole entry T790M): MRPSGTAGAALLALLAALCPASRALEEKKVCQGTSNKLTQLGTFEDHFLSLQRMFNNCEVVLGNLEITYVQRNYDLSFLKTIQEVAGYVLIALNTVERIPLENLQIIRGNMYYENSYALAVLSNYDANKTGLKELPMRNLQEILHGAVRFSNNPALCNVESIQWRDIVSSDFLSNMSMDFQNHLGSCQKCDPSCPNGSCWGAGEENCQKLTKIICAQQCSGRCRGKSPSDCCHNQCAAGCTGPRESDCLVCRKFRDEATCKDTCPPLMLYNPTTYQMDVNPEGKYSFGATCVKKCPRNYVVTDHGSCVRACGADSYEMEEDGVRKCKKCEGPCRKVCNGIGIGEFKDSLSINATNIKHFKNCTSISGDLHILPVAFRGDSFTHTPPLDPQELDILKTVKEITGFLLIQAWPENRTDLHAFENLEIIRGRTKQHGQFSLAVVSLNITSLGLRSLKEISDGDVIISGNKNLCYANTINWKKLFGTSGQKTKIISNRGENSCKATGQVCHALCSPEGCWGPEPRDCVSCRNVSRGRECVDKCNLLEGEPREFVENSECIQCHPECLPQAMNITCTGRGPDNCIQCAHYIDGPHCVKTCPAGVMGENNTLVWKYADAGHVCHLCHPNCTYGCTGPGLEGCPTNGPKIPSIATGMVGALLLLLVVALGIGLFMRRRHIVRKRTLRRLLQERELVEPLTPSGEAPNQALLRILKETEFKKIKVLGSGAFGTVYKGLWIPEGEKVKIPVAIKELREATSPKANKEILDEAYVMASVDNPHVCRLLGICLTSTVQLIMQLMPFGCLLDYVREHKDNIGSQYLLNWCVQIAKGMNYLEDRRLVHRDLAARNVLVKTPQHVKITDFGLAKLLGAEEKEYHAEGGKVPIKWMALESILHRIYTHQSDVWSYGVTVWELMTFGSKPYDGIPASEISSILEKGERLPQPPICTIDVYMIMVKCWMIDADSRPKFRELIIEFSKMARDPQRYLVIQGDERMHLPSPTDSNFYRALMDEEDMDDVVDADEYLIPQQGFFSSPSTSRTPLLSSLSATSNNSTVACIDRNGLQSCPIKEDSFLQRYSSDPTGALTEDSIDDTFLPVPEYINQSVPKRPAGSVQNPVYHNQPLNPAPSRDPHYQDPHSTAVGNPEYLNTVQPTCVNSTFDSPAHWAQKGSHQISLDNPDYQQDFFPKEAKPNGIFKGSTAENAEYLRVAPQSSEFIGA

| Compound | inhibition [1] [%] | inhibition [2] [%] | inhibition [3] [%] | inhibition [4] | inhibition [5] | inhibition [6] | inhibition [7] | inhibition [8] | inhibition [9] | inhibition [10] | inhibition [11] | inhibition [12] | inhibition [13] | inhibition [14] | inhibition [15] | inhibition [16] | inhibition [17] | inhibition [18] | inhibition [19] | inhibition [20] |
| --- | --- | --- | --- | --- | --- | --- | --- | --- | --- | --- | --- | --- | --- | --- | --- | --- | --- | --- | --- | --- |
| CCN1CCC(C(=O)Nc2n[nH]c3nnc(-c4cccc(F)c4F)cc23)CC1 | 0.18 | 0.75 | -1.85 | -3.74% | -3.34% | -0.58% | -0.43% | -1.7% | -0.26% | 0.41% | 0.53% | 0.69% | 1.64% | 0.49% | -0.12% | 1.2% | 0.02% | -0.85% | 0.79% | -0.15% |
| COc1ccccc1-c1cc(/C=C2\C(=O)Nc3ncc(Br)cc32)cc(Br)c1O | 1.53 | 1.24 | 4.48 | 1.75% | 3.18% | 4.45% | 5.49% | 9.58% | 6.4% | 6.05% | 7.78% | 8.03% | 5.59% | 1.76% | 4.26% | 1.14% | -4.15% | 11.2% | 17.7% | 1.71% |
| CS(=O)(=O)CCNCc1ccc(-c2ccc3ncnc(Nc4ccc(OCc5cccc(C(F)(F)F)c5)cc4)c3c2)o1 | 1.6 | 0.98 | 3.77 | 0.34% | 0.55% | 2.95% | 2.34% | 6.4% | 8.61% | 7.05% | 6.28% | 3.02% | 3.57% | 0.6% | 2.19% | 4.88% | 3.5% | 7.3% | 28.5% | -1.96% |
| CN1CCN(Cc2ccc(-c3cc4ncnc(Nc5ccc(OCc6cccc(F)c6)c(Cl)c5)c4s3)o2)CC1 |  |  |  | -2.36% and 1.48% | -2.73% and 2.15% | 2.75% and 5.84% | 2.47% and 3.64% | 4.95% and 10.4% | 6.16% and 11.9% | 5.13% and 6.55% | 8.33% and 7.32% | 3.73% and 7.71% | 4.63% and 4.53% | 0.3% and 3.67% | 6.48% and 3.12% | 5.26% and 7.95% | 62.3% and 65% | 81.7% and 91.1% | 93% and 97.8% | 1.93% and 6.27% |
| N#Cc1cccc(Nc2ncc(-c3ccccc3)o2)c1 | 3.24 | 0.29 | 3.37 | 1.14% | 0.54% | 2.39% | 1.84% | 6.35% | 8.39% | 2.84% | 0.63% | 3.66% | 1.53% | 0.33% | 0.44% | 2.68% | 4.17% | 6.42% | 9.11% | 1.76% |
| CC(C)c1ccc(-c2cc(-c3c[nH]nc3-c3ccccn3)ccn2)cc1 | 0.59 | -1.17 | -2.79 | -1.11% | -2.27% | 2.58% | 5.79% | 6.74% | 4.1% | 7.84% | 5.4% | 3.79% | 1.74% | 0.47% | 2.78% | 0.79% | -1.43% | 4.41% | 6.32% | 2.22% |
| COc1ccc(-c2nn3ncccc3c2-c2ccnc(Nc3ccc(F)c(F)c3)n2)cc1 | 6.23 | 3.78 | 8.64 | 2.87% | -0.08% | 3.49% | 6.3% | 8.99% | 16.4% | 7.75% | 18.6% | 4.77% | 3.59% | 1.49% | 7.6% | 4.95% | 5.88% | 27.1% | 71.3% | 4.09% |
